Source: the supplement of paper PMC11624193, “Coupling cellular drug-target engagement to downstream pharmacology with CeTEAM” (Nature Communications, 2024)

molecular target: PARP1 L713F-nLuc biosensor (HCT116) (UniProt P09874); experiment: PARP1 L713F-nLuc/akaLuc ratio relative to DMSO control (biosensor stabilization) (fold change); higher = more PARP1 biosensor stabilization (target engagement / stabilizer), active = hit call of the paper; conditions: stock concentration (mM; final µM = stock mM x 1): 10; 24 h
Sequence (P09874 whole entry L713F, looked up): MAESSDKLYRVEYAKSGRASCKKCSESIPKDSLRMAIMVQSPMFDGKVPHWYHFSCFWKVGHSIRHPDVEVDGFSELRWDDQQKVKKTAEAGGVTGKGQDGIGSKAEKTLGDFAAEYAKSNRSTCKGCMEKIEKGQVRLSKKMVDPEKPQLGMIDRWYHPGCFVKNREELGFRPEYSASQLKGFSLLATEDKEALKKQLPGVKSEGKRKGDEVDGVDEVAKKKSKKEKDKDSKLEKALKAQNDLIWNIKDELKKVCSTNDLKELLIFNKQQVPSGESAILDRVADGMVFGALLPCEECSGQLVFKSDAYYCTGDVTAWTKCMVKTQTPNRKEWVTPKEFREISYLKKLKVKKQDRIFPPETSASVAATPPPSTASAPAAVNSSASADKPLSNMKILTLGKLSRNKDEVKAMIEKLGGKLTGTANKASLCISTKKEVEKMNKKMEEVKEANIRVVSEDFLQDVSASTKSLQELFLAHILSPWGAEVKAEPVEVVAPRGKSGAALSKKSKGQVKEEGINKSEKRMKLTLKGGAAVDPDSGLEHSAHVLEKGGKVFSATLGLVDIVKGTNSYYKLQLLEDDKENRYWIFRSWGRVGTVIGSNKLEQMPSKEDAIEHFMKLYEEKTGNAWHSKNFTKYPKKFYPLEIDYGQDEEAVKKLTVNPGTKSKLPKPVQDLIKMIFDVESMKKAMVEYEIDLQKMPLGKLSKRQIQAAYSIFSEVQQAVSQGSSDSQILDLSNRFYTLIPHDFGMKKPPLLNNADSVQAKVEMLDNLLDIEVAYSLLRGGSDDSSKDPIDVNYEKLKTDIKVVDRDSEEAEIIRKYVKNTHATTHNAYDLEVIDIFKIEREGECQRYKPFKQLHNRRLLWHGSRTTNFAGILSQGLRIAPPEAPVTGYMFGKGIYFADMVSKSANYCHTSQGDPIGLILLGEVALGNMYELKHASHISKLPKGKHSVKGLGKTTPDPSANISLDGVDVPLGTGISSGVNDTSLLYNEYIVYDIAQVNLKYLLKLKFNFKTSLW

Row | SMILES | PARP1 L713F-nLuc/akaLuc ratio
1 | NC1(c2ccc(-c3nc4ccn5c(=O)[nH]nc5c4cc3-c3ccccc3)cc2)CCC1 | 0.79 (inactive)
2 | O=C(Nc1cc(Cl)cc2c1[nH]c1cnccc12)c1cccnc1 | 0.723 (inactive)
3 | Clc1ccc(Nc2nnc(Cc3ccncc3)c3ccccc23)cc1 [Vatalanib (PTK787) 2HCl] | 0.831 (inactive)
4 | N#CC[C@H](C1CCCC1)n1cc(-c2ncnc3[nH]ccc23)cn1 [Ruxolitinib (phosphate)] | 0.575 (inactive)
5 | O=C(O)c1ccc(Nc2ncc3c(n2)-c2ccc(Cl)cc2C(c2c(F)cccc2F)=NC3)cc1 | 1.87 (inactive)
6 | C=CC(=O)Nc1cccc(CNc2nc(Nc3ccc(N4CCN(C)CC4)cc3OC)ncc2Cl)c1 | 1.54 (inactive)
7 | COc1cc(OC)c2c(=O)[nH]c(-c3cc(C)c(OCCO)c(C)c3)nc2c1 [Apabetalone] | 1.28 (inactive)
8 | CC(C)N(CCC(=O)c1ccc2ccccc2c1)Cc1ccccc1 | 0.841 (inactive)
9 | COc1c(O)cc2oc(-c3ccccc3)cc(=O)c2c1O [Oroxylin A] | 0.838 (inactive)
10 | O=C(COc1cccc2c(=O)[nH]ccc12)c1ccccc1 | 1.08 (inactive)
11 | O=C(O)c1ccc(O)c2ncccc12 | 0.734 (inactive)
12 | CCS(=O)(=O)N1CCC([C@@H](C)n2c(C)c(C(=O)NCc3c(OC)cc(C)[nH]c3=O)c3ccccc32)CC1 (racemic) [CPI-169 (racemate)] | 1.12 (inactive)
13 | COC(=O)Nc1nc2cc(Sc3ccccc3)ccc2[nH]1 [Fenbendazole] | 2.66 (inactive)
